From the supplement of paper PMC12636033
± gives the standard deviation of the averaged measurements. The full ranking holds about 33,000 sequences; the median of “E-score (rank enrichment, -0.5 to 0.5)” is about -0.0043, and the highest 2% start at about 0.24. This is one part of a sample in which the highest values are shown more often than they occur.

These sequences were tested on 2Sp-muMax20 (muMax20 with two 2,6-bis(methyl)pyridine Cys staples) (assay: PBM 8-mer E-score (E-score (rank enrichment, -0.5 to 0.5)); higher = stronger preferential binding).
Protocol: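 Protein binding microarray (universal PBM chip covering all 10-mers in fixed probe flanks) with chemically synthesized human Max(13-93) bHLH-LZ analogs (not full-length Max) bearing noncanonical residues (hArg, Tha, Aib, Nle at 65) and aromatic Cys staples. Read-out per 8-mer (and its reverse complement): E-score (rank-based enrichment, -0.5 to 0.5) and Z-score of median probe intensity.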

| Sequence | PBM 8-mer E-score |
| --- | --- |
| GCCGCAGA | -0.0428 ± 0.041 |
| ACCGAAAA | -0.0179 ± 0.15 |
| ATGAAAGA | 0.095 ± 0.12 |
| ATCAAACA | 0.26 ± 0.0065 |
| TGACACCA | -0.0859 ± 0.034 |
| AGAGATCC | -0.0549 ± 0.05 |
| AGCATTAT | 0.266 ± 0.05 |
| AAAAGAAA | 0.0569 ± 0.052 |
| ATAAATAC | 0.264 ± 0.019 |
| GAGGCGCA | 0.0587 ± 0.03 |
| AACGTGTC | 0.0326 ± 0.036 |
| CACGTGAA | 0.392 ± 0.022 |
| GCCCATAA | -0.0636 ± 0.086 |
| AGTTCCCC | -0.0334 ± 0.025 |
| AAAACATA | 0.0989 ± 0.11 |
| ATTAGAAT | 0.248 ± 0.033 |
| AACGGCCA | -0.0961 ± 0.022 |
| CTGAACAA | -0.00871 ± 0.029 |
| GACTATGC | 0.0616 ± 0.023 |
| AAAAATCG | -0.00934 ± 0.012 |
| ATGTTAAC | 0.322 ± 0.023 |
| CCACCCGG | -0.213 ± 0.012 |
| GCAACGGC | -0.147 ± 0.018 |

| Sequence | PBM 8-mer E-score |
| --- | --- |
| AATATCAC | 0.189 ± 0.038 |
| AATCCACT | -0.0636 ± 0.11 |
| TGCTTACA | 0.114 ± 0.016 |
| CGTCCGCA | -0.0773 ± 0.074 |
| ACGGCTAA | -0.0509 ± 0.014 |
| TAATGTGA | 0.266 ± 0.01 |
| CCATATGG | 0.295 ± 0.008 |
| ATTTGGCA | -0.0164 ± 0.011 |
| AGCACCGA | -0.129 ± 0.026 |
| CGCAAGAC | -0.023 ± 0.0044 |
| ATAATATC | 0.24 ± 0.082 |
| ACGCTTTC | -0.00481 ± 0.013 |
| ACACATGG | 0.194 ± 0.019 |
| AATTTGGT | -0.00788 ± 0.03 |
| ACAATTAT | 0.139 ± 0.091 |
| ATAAGTTA | 0.236 ± 0.025 |
| AGTCACGG | -0.147 ± 0.052 |
| AACATAGG | 0.0986 ± 0.084 |
| AGAACGCA | -0.0651 ± 0.016 |
| CGATTGCA | 0.000985 ± 0.025 |
| AAACTCGT | -0.0113 ± 0.038 |
| ATCTAAGA | -0.0722 ± 0.047 |
| ATTAATAA | 0.224 ± 0.12 |

| Sequence | PBM 8-mer E-score |
| --- | --- |
| ATCACGTA | 0.00227 ± 0.14 |
| GTAGGGGA | 0.29 ± 0.033 |
| CCACAGCA | 0.0663 ± 0.031 |
| ATACTACA | 0.258 ± 0.033 |
| CCGTGGTA | -0.156 ± 0.15 |
| CACTATAA | -0.0291 ± 0.0069 |
| CGCTTATA | 0.116 ± 0.018 |
| ATACCATG | 0.102 ± 0.057 |
| GCAAGCAC | -0.00775 ± 0.028 |
| ATATTCTA | 0.244 ± 0.04 |
| AGGATTTG | -0.0789 ± 0.0065 |
| CTTTTCAC | 0.287 ± 0.021 |
| GAGGCCGC | -0.291 ± 0.046 |
| ATACGTGA | -0.0748 ± 0.062 |
| ATGGCGTC | -0.112 ± 0.017 |
| CTCTCAAA | -0.015 ± 0.005 |
| CCACGTAC | 0.0687 ± 0.048 |
| GCTCCGAC | -0.215 ± 0.035 |
| AGCATGAC | 0.243 ± 0.051 |
| ATAAGGTA | 0.164 ± 0.031 |
| CAATATTC | 0.0714 ± 0.068 |
| GATAAACC | -0.167 ± 0.039 |
| CGTACGAA | 0.19 ± 0.0087 |

| Sequence | PBM 8-mer E-score |
| --- | --- |
| CTACAGCA | 0.0474 ± 0.16 |
| GCCGAAGA | -0.0625 ± 0.053 |
| ACTTGAAG | 0.186 ± 0.027 |
| CTACGTAA | 0.0719 ± 0.058 |
| CTATTAAA | 0.141 ± 0.053 |
| AAGGTTTA | -0.18 ± 0.048 |
| AGGTATCG | -0.0734 ± 0.073 |
| AAGAATCA | 0.116 ± 0.04 |
| CTCGTTAA | 0.0752 ± 0.0062 |
| ATATATAA | 0.328 ± 0.032 |
| ATTCATTC | 0.305 ± 0.013 |
| CATTATAG | 0.0091 ± 0.076 |
| GTTGTCTA | 0.0499 ± 0.064 |
| GGCTCAAC | -0.0877 ± 0.06 |
| CGCCCTAC | -0.00866 ± 0.015 |
| CGTGCACA | 0.102 ± 0.071 |
| ACATGCAT | 0.333 ± 0.0087 |
| ACAAACTA | 0.115 ± 0.0062 |
| ACCCCTCA | 0.158 ± 0.055 |
| GGCTTACC | -0.108 ± 0.026 |
| GGCGTGCA | 0.11 ± 0.047 |
| AAACAATA | 0.101 ± 0.046 |
| CGCGCGTC | 0.28 ± 0.0065 |

| Sequence | PBM 8-mer E-score |
| --- | --- |
| ACATTTTA | 0.232 ± 0.019 |
| ACTATATC | 0.302 ± 0.055 |
| CACCTTTA | -0.0135 ± 0.041 |
| CGCGTCTC | 0.157 ± 0.072 |
| AGTAATAC | -0.0935 ± 0.039 |
| CATGCTGA | 0.235 ± 0.031 |
| GTTCTACA | 0.0307 ± 0.072 |
| AGAAATCT | 0.0669 ± 0.11 |
| CCACCCCC | -0.0899 ± 0.002 |
| CCTTTCAC | 0.0665 ± 0.067 |
| AATCCCCA | 0.161 ± 0.02 |
| TATCAACA | 0.139 ± 0.05 |
| CATATTAG | 0.222 ± 0.025 |
| GCGTCCAA | 0.016 ± 0.062 |
| AGCACCAG | -0.0554 ± 0.022 |
| CCACACTA | 0.261 ± 0.026 |
| CATATAGA | 0.182 ± 0.038 |
| ATATGGAG | 0.127 ± 0.014 |
| ATATATTG | 0.221 ± 0.0031 |
| ACTAAGCT | -0.0864 ± 0.087 |
| ACACAGTG | 0.0818 ± 0.048 |
